# Active and inactive are the calls of the source. Unless noted, no rule for the calls is given here.
# Experiments:
# [1] = test system: XIP peptide (Xip251-270) binding; experiment: small-molecule binders of XIP peptide, primary screen, biochemical, small-molecule microarray, fluorescence 635/667 nm, 0.1 µg/mL protein (AID 1182); conditions: fluorescent protein binding, 635 nm, higher = more signal, called active from +8 up or from −8 down
# [2] = test system: XIP peptide (Xip251-270); experiment: small-molecule binders of XIP peptide, primary screen, biochemical, small-molecule microarray, fluorescence 635/667 nm, 0.5 µg/mL protein (AID 1183); conditions: small-molecule microarray binding, fluorescence 635 nm; higher = more signal
# [3] = Plasmodium falciparum growth inhibition, primary screen, strain 3D7, DAPI fluorescence, 100 nL (AID 1184);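 also: parasites grown inside human red blood cells in medium with human serum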; conditions: P. falciparum 3D7 growth, 3 d, higher = more signal
# [4] = molecular target: Homeobox protein Hox-A13 (Mus musculus) (UniProt Q62424); experiment: inhibitors of HoxA13-DNA binding, primary screen, biochemical, fluorescence polarization, labeled oligonucleotide (AID 1185); conditions: 15 min, higher = more signal, called active from +8 up or from −8 down
# Chain of Homeobox protein Hox-A13 (Mus musculus) (Q62424 whole entry, looked up): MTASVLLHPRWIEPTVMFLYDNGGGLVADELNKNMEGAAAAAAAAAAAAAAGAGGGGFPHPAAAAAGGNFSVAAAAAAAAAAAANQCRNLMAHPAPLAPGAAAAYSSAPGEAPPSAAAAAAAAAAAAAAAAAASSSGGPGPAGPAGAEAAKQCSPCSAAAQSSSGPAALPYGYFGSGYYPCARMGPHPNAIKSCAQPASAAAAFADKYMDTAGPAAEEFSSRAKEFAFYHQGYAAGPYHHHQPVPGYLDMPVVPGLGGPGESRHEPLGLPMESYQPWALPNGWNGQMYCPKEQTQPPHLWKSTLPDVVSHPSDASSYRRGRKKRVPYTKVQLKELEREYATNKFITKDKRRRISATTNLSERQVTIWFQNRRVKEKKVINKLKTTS
# [5] = inhibitors of hydroxyurea-induced Chk1 phosphorylation, primary screen, imaging, HeLa, phospho-Chk1 antibody, percent positive cells (AID 1186); conditions: hydroxyurea-induced phospho-Chk1 immunofluorescence imaging, higher = more signal
# [6] = inhibitors of hydroxyurea-induced Chk1 phosphorylation, primary screen, imaging, HeLa, phospho-Chk1 nuclear intensity (AID 1187); conditions: hydroxyurea-induced phospho-Chk1 immunofluorescence imaging, higher = more signal
SMILES,composite z-score [1],composite z-score [2],z-score [3],z-score [4],z-score [5],z-score [6]
[N-]=[N+]=NCc1ccccc1[C@H]1OC(c2ccc(OCCCO)cc2)=N[C@@]1(Cc1ccccc1N=[N+]=[N-])C(=O)N1CCOCC1,-0.185 (inactive),0.604,-2.27,-1.45 (inactive),-0.332 (inactive),0.0967 (inactive)
C=CCNC(=O)[C@H]1[C@@H]2C(=O)O[C@@H](c3ccccc3)[C@@H](c3ccccc3)N2[C@@H](c2ccc(O)cc2)[C@]12C(=O)N(C(=O)OCCOC)c1ccc(C#Cc3ccc(OC)cc3)cc12,-0.184 (inactive),0.625,-0.812,-1.16 (inactive),0.0708 (inactive),0.21 (inactive)
COC(=O)[C@@]1(Cc2ccccc2)[C@H]2c3cc(C(=O)N(C)C)n(Cc4nc5ccccc5[nH]4)c3C[C@H]2CN1C(=O)c1ccccc1,0.857 (inactive),0.784,-0.542,-1.6 (inactive),-0.283 (inactive),0.0294 (inactive)
O=C(NCCN1CCOCC1)[C@@H]1c2ccccc2C(=O)N(CC23CC4CC(CC(C4)C2)C3)[C@H]1c1ccc(CO)cc1,0.238 (inactive),0.771,-1.32,-5.14 (inactive),0.333 (inactive),0.707 (inactive)
CC(C)C(=C=CC[C@H](O)c1cccc(OCCO)c1)C[C@H](O)c1ccccn1,0.549 (inactive),0.806,-0.991,-3.81 (inactive),-0.428 (inactive),0.321 (inactive)
O=C/C=C/c1ccc(-c2ccccc2)cc1,-1.46 (inactive),-0.548,0.886,-1.34 (inactive),0.236 (inactive),0.792 (inactive)
O=C1NC(=O)C2C1C=CC(C(O)C(c1ccccc1)c1ccccc1)N2Nc1ccccn1 (configuration not stated),0.21 (inactive),0.797,-0.315,-5.58 (inactive),-0.12 (inactive),-0.319 (inactive)
Cc1ccc(S[C@]2(C(=O)NCc3ccccc3)CC(=O)N(Cc3ccccc3C(F)(F)F)[C@@H]2c2ccc(CO)cc2I)cc1,0.404 (inactive),0.623,0.0951,-2.23 (inactive),0.225 (inactive),0.923 (inactive)
COC(=O)[C@@]1(Cc2ccc(OC)cc2)[C@@H]2[C@@H](CC(=O)[C@H]2CC(=O)C(=O)N(C)C)CN1C(=O)c1ccccc1,0.206 (inactive),0.516,-1.56,-2.61 (inactive),0.0341 (inactive),-1.04 (inactive)
O=C1O[C@H](c2ccccc2)[C@H](c2ccccc2)N2[C@H]1[C@@H](C(=O)N1CCN(c3ncccn3)CC1)[C@]1(C(=O)Nc3ccc(C#CC4(O)CCCCCC4)cc31)[C@H]2c1ccc(O)cc1,1.48 (inactive),0.817,-0.797,-1.28 (inactive),-0.168 (inactive),-0.101 (inactive)
Cc1ccc(S[C@]2(C(=O)NC3CC3)CC(=O)N(C3Cc4ccccc4C3)[C@@H]2c2ccc(CO)cc2I)cc1,0.406 (inactive),0.559,-0.396,-2.46 (inactive),0.586 (inactive),0.97 (inactive)
O=C1O[C@H](c2ccccc2)[C@H](c2ccccc2)N2[C@H]1[C@@H](C(=O)N1CCCCCCC1)[C@]1(C(=O)Nc3ccc(C#CCCO)cc31)[C@H]2c1ccc(O)cc1,4.41 (inactive),0.976,-0.189,1.85 (inactive),-0.323 (inactive),-0.279 (inactive)
